Experimental data taken from PubChem BioAssay (NCI).
Values joined by “and” are separate entries in the source; they are usually repeats but may differ in a detail not shown here. Identical values can stand only once. About 83,000 compounds went through this panel and 20% of them were active in at least one assay; those are over-represented in the sample as a whole.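 Single-concentration screen, 48 h exposure, 96-well plates. Endpoint: percent growth. Below 10 = active.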 Unmarked numbers belong to inactive results. Active and inactive are the calls of the source.

system: MDA-MB-468 breast; assay: NCI-60 one-dose screen, 48 h (100 = growth as untreated, 0 = no growth, -100 = all killed); details: 10 µM unless noted

Question: Which growth does the source give for `O=C(N/N=C/c1ccc(O)cc1O)c1cccc(Nc2ccnc(C(F)(F)F)c2)c1` here?
Answer: The growth was 43.1%.

Question: `O=C(O)CNC(=O)C1(N2C(=O)c3ccccc3C2=O)CCCC1` was tested. Which growth did it give?
Answer: The growth was 98.1%.

Question: Which growth does the source give for `C=C1C(=O)O[C@H]2[C@H]1CC/C(CNC(=O)CCc1ccc(OC)cc1)=C\CC[C@@]1(C)O[C@@H]21` here?
Answer: Its growth is 32.1%.

Question: For `COc1cc2nc(-c3ccc(-c4nn[nH]n4)cc3)[nH]c(=O)c2cc1OC`, which growth is on record?
Answer: The growth was 104%.

Question: `CCOC(=O)c1c2c(n(-c3ccc(C#N)cc3)c1-c1ccccc1)C=CCC2` was tested. Which growth did it give?
Answer: The growth was 88.9%.

Question: With `CN=C1C=C/C(=N/N=c2/ccn(O)cc2C)C=C1C` as the molecule, how does the growth read?
Answer: Its growth is 83.1%.

Question: For `COc1ccc2[nH]cc(-c3nc(-c4c[nH]c5ncccc45)cs3)c2c1`, which growth is on record?
Answer: The growth was 39.1%.

Question: `CCCCCCNC(=O)Oc1ccc(/C(=C(/CC)Cc2ccccc2)c2ccc(OCCN(CC)CC)cc2)cc1` was tested. Which growth did it give?
Answer: Its growth is 64.4%.

Question: Which growth does the source give for `COc1cc(NC(=O)c2cc(O)c(CC=C(C)C)c(O)c2)cc2c1O[C@]1(C)CC[C@@H](O)C(C)(C)[C@H]1C2` here?
Answer: The growth was 30.8%.

Question: Which growth does the source give for `CC(=C(c1ccc(OCCN(C)C)cc1)c1ccc(OCCN(C)C)cc1)c1ccc(Cl)cc1` here?
Answer: Its growth is -81.1% (active).

Question: For `CCn1c(Cc2ccccc2Nc2c(Cl)cccc2Cl)nnc1SCC(=O)Nc1ccccc1C(F)(F)F`, which growth is on record?
Answer: The growth was 69.9%.

Question: For `CC(=O)CC1CCCC1c1ccc2ccccc2c1` (stereo unspecified), which growth is on record?
Answer: Its growth is 101%.

Question: `Nc1ccn(C2O[C@H](CO)[C@@H](O)[C@H]2O)c(=O)n1` (stereo partly specified) was tested. Which growth did it give?
Answer: Its growth is 96.8%.

Question: For `CCCCCN1C(=O)CCC1=O`, which growth is on record?
Answer: The growth was 108%.

Question: For `COc1cc(-c2nn(-c3cccc(NC(=O)Nc4ccc(Cl)c(C(F)(F)F)c4)c3)cc2-c2ccncc2)ccc1Cl`, which growth is on record?
Answer: Its growth is -7.22% (active).

Question: Which growth does the source give for `CC1=C[C@H]2c3c(c(O)c(O)c4oc5ccccc5c(=O)c34)[C@H](c3cc(O)c(O)c4oc5ccccc5c(=O)c34)[C@H]2C(C)(C)C1` here?
Answer: The growth was 25.2%.

Question: `O=C(CCc1nnc2sc(-c3cc(O)c(O)c(O)c3)nn12)c1nc2ccccc2[nH]1` was tested. Which growth did it give?
Answer: The growth was 86.8%.

Question: How did the growth turn out when `C(=N/Nc1ncnc2nc[nH]c12)/c1ccccn1` was run?
Answer: Its growth is -27.3% (active).

Question: With `COC(=O)c1c2c(c(C)[n+]([O-])c1C)C(=O)C(NCc1ccc(O)cc1)=CC2=O` as the molecule, how does the growth read?
Answer: The growth was -44.2% (active).

Question: For `O=C(NCCNC(=O)c1ccc(F)cc1)Nc1ccc(-n2cc(-c3ccncc3)c(-c3ccc(Cl)c(O)c3)n2)cc1`, which growth is on record?
Answer: Its growth is -35.9% (active).

Question: Which growth does the source give for `COc1ccc(/C=C/C(=O)c2cccc(B(O)O)c2)cc1O` here?
Answer: Its growth is 34.9%.

Question: With `C#CCn1c2c(c3ccccc31)C[C@]1(C)[C@H]3CC[C@@H]4[C@@H]5C(=CCC[C@H]5C(=C)C)CC[C@@]4(C)[C@]3(C)CC[C@H]1C2(C)C` as the molecule, how does the growth read?
Answer: Its growth is 117%.

Question: Which growth does the source give for `Nc1cc(-c2cccc(OC(F)(F)F)c2)nc2ccc(N3CCCC3)cc12` here?
Answer: Its growth is -10.7% (active) and -15.9% (active) and -23.5% (active).

Question: How did the growth turn out when `CC(CCC#N)(CCC#N)C(=O)c1ccccc1` was run?
Answer: Its growth is 106%.

Question: How did the growth turn out when `CC(C)=CCc1cc2c(cc1O)C1=C(C(=O)C3=C(C1=O)S(=O)(=O)CCN3)C(C=C(C)C)O2` (stereo unspecified) was run?
Answer: The growth was -33.5% (active).

Question: Which growth does the source give for `O=C(Cn1c[n+](CC(=O)c2ccc([N+](=O)[O-])cc2)c2ccccc21)Nc1cccc2cccnc12` here?
Answer: The growth was 9.02% (active).

Question: Which growth does the source give for `F` here?
Answer: Its growth is 40.9% [6.87 mM].

Question: For `COc1ccccc1Nc1nc2c(s1)C1=CC[C@H]3[C@@H]4CC[C@H]([C@H](C)CCCC(C)C)[C@@]4(C)CC[C@@H]3[C@@]1(C)CC2`, which growth is on record?
Answer: Its growth is 113%.

Question: With `Fc1cc(C2=NNC(c3ccc[nH]3)C2)ccc1-n1ccc(C(F)(F)F)n1` (stereo unspecified) as the molecule, how does the growth read?
Answer: Its growth is 89.7%.

Question: With `Cc1ccc(OC(=O)c2ccc(Cl)cc2)cc1` as the molecule, how does the growth read?
Answer: Its growth is 105%.

Question: With `COC(=O)CCc1cc(O)c2c(c1)[C@@H](C(=O)OC)[C@H](c1ccc(O)c(O)c1)O2` as the molecule, how does the growth read?
Answer: The growth was 83.4%.

Question: With `N#Cc1cccc(CN2CCc3ncn(Cc4ccc(Cl)cc4)c(=O)c3C2)c1` as the molecule, how does the growth read?
Answer: Its growth is -21.8% (active).

Question: How did the growth turn out when `N#C/C(=C\c1ccc(C#N)cc1)C(=O)c1ccccc1` was run?
Answer: The growth was 95.7%.

Question: With `CC1=C([Se]CC(OC(=O)CC[Se]c2ccccc2)C(=O)NCCCCCC(=O)OCc2ccccc2)C(=O)c2ccccc2C1=O` (stereo unspecified) as the molecule, how does the growth read?
Answer: The growth was -7.59% (active).

Question: For `O=C1/C(=C/c2ccc(F)cc2)CN(C(=O)C(Cl)Cl)C/C1=C\c1ccc(F)cc1`, which growth is on record?
Answer: The growth was -47% (active).

Question: Which growth does the source give for `COc1cc2cc3c(=O)n4c(cc5cc(OC)ncc54)c(=O)n3c2cn1` here?
Answer: The growth was 102%.
